Hit rate of the full screen: of about 5,500 compounds, about 2,000 (36%) were called active. Another 18% or so got no clear call; they are omitted. No stated cut-off is given here; in the data, active means normalized growth mostly below about 0.91 (no sharp cut-off); inconclusive means no clear call, values can overlap the other calls; inactive means mostly above about 0.92. The list shows a part of the results.
Assay: chemical genetic growth profiling, strain panel (AID 1159580);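 further: tested at 20 µM; growth read once vehicle control cultures reached saturation at 30 °C; 1 = growth at the plate median or of vehicle wells; lower values mean less growth of the strain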
Conditions: growth OD

Measured: normalized growth

NCc1ccc(S(N)(=O)=O)cc1
inactive: S. cerevisiae deletion strains, locus YKL009W, strain mrt4, active compounds read low 0.974 | S. cerevisiae deletion strains, locus YKL068W, active compounds read low 0.987 | S. cerevisiae deletion strains, locus YKL085W, strain MDH1 (second series), active compounds read low 0.982 | S. cerevisiae deletion strains, locus YKL085W, strain MDH1, active compounds read low 0.982 | S. cerevisiae deletion strains, locus YKL160W, strain elf1, active compounds read low 1.06 | S. cerevisiae deletion strains, locus YKL190W, strain CNB1, active compounds read low 1.01 | S. cerevisiae deletion strains, locus YKR001C, strain vps1, active compounds read low 1.02 | S. cerevisiae deletion strains, locus YKR026C, strain gcn3, active compounds read low 1.01 | S. cerevisiae deletion strains, locus YKR091W, strain srl3, active compounds read low 1 | S. cerevisiae deletion strains, locus YLL001W, strain dnm1, active compounds read low 1.05 | S. cerevisiae deletion strains, locus YLL026W, active compounds read low 1 | S. cerevisiae deletion strains, locus YLL041C, strain sdh2, active compounds read low 0.996 | S. cerevisiae deletion strains, locus YLR027C, strain aat2, active compounds read low 1.01 | S. cerevisiae deletion strains, locus YLR039C, strain RIC1, active compounds read low 0.986 | S. cerevisiae deletion strains, locus YLR058C, strain SHM2, active compounds read low 0.984 | S. cerevisiae deletion strains, locus YLR102C, strain apc9, active compounds read low 0.988 | S. cerevisiae deletion strains, locus YLR113W, strain HOG1, active compounds read low 1.01 | S. cerevisiae deletion strains, locus YLR221C, strain rsa3, active compounds read low 1.05 | S. cerevisiae deletion strains, locus YLR258W, strain gsy2, active compounds read low 1.01 | S. cerevisiae deletion strains, locus YLR262C, strain YPT6 (second series), active compounds read low 1.04 | S. cerevisiae deletion strains, locus YLR262C, strain YPT6, active compounds read low 1.02 | S. cerevisiae deletion strains, locus YLR268W, strain sec22, active compounds read low 0.988 | S. cerevisiae deletion strains, locus YLR320W, strain mms22, active compounds read low 1.06 | S. cerevisiae deletion strains, locus YLR330W, strain CHS5, active compounds read low 0.989 | S. cerevisiae deletion strains, locus YLR342W, strain FKS1 (second series), active compounds read low 1 | S. cerevisiae deletion strains, locus YLR342W, strain FKS1, active compounds read low 1.01 | S. cerevisiae deletion strains, locus YLR357W, strain rsc2, active compounds read low 1.01 | S. cerevisiae deletion strains, locus YLR370C, strain arc18, active compounds read low 1.01 | S. cerevisiae deletion strains, locus YLR371W, strain rom2, active compounds read low 0.985 | S. cerevisiae deletion strains, locus YLR384C, strain iki3, active compounds read low 1.01 | S. cerevisiae deletion strains, locus YLR418C, strain cdc73, active compounds read low 0.954 | S. cerevisiae deletion strains, locus YML016C, strain PPZ1, active compounds read low 0.995 | S. cerevisiae deletion strains, locus YML032C, strain rad52, active compounds read low 0.99 | S. cerevisiae deletion strains, locus YML120C, strain ndi1, active compounds read low 1.04 | S. cerevisiae deletion strains, locus YML124C, strain tub3, active compounds read low 0.99 | S. cerevisiae deletion strains, locus YMR058W, strain fet3, active compounds read low 1.02 | S. cerevisiae deletion strains, locus YMR078C, strain ctf18, active compounds read low 0.978 | S. cerevisiae deletion strains, locus YMR125W, strain sto1, active compounds read low 1.04 | S. cerevisiae deletion strains, locus YMR129W, active compounds read low 1 | S. cerevisiae deletion strains, locus YMR205C, strain PFK2, active compounds read low 1.05 | S. cerevisiae deletion strains, locus YMR223W, strain ubp8, active compounds read low 0.962 | S. cerevisiae deletion strains, locus YMR231W, strain pep5, active compounds read low 0.993 | S. cerevisiae deletion strains, locus YMR263W, strain SAP30, active compounds read low 0.999 | S. cerevisiae deletion strains, locus YMR307W, strain GAS1, active compounds read low 1.01 | S. cerevisiae deletion strains, locus YNL067W, strain RPL9B, active compounds read low 1 | S. cerevisiae deletion strains, locus YNL071W, strain lat1, active compounds read low 1.01 | S. cerevisiae deletion strains, locus YNL153C, strain GIM3, active compounds read low 1.01 | S. cerevisiae deletion strains, locus YNL183C, strain NPR1, active compounds read low 0.956 | S. cerevisiae deletion strains, locus YNL209W, strain ssb2, active compounds read low 1 | S. cerevisiae deletion strains, locus YNL233W, strain BNI4, active compounds read low 0.99 | S. cerevisiae deletion strains, locus YNL248C, strain rpa49, active compounds read low 1.04 | S. cerevisiae deletion strains, locus YNL250W, strain rad50, active compounds read low 0.967 | S. cerevisiae deletion strains, locus YNL271C, strain bni1, active compounds read low 0.985 | S. cerevisiae deletion strains, locus YNL298W, strain CLA4, active compounds read low 0.991 | S. cerevisiae deletion strains, locus YNL307C, strain MCK1, active compounds read low 0.992 | S. cerevisiae deletion strains, locus YNL322C, strain KRE1 (second series), active compounds read low 1.02 | S. cerevisiae deletion strains, locus YNL322C, strain KRE1, active compounds read low 0.999 | S. cerevisiae deletion strains, locus YNR049C, strain mso1, active compounds read low 0.999 | S. cerevisiae deletion strains, locus YNR052C, strain pop2, active compounds read low 0.987 | S. cerevisiae deletion strains, locus YOL006C, strain TOP1, active compounds read low 0.97 | S. cerevisiae deletion strains, locus YOL012C, strain htz1 1.28 | S. cerevisiae deletion strains, locus YOL147C, strain pex11, active compounds read low 0.985 | S. cerevisiae deletion strains, locus YOR001W, strain rrp6, active compounds read low 0.972 | S. cerevisiae deletion strains, locus YOR061W, strain CKA2, active compounds read low 0.993 | S. cerevisiae deletion strains, locus YOR069W, strain VPS5, active compounds read low 0.99 | S. cerevisiae deletion strains, locus YOR070C, strain gyp1, active compounds read low 1.01 | S. cerevisiae deletion strains, locus YOR080W, strain dia2, active compounds read low 0.996 | S. cerevisiae deletion strains, locus YOR083W, strain WHI5, active compounds read low 1.06 | S. cerevisiae deletion strains, locus YOR106W, strain vam3, active compounds read low 1.06 | S. cerevisiae deletion strains, locus YOR136W, strain idh2, active compounds read low 0.992 | S. cerevisiae deletion strains, locus YOR144C, strain elg1, active compounds read low 0.987 | S. cerevisiae deletion strains, locus YOR184W, strain ser1, active compounds read low 1 | S. cerevisiae deletion strains, locus YOR231W, strain MKK1, active compounds read low 1.01 | S. cerevisiae deletion strains, locus YOR265W, strain rbl2, active compounds read low 1.02 | S. cerevisiae deletion strains, locus YOR270C, strain vph1, active compounds read low 1.06 | S. cerevisiae deletion strains, locus YOR290C, strain snf2, active compounds read low 1.02 | S. cerevisiae deletion strains, locus YOR316C, strain cot1, active compounds read low 0.993 | S. cerevisiae deletion strains, locus YPL051W, strain arl3, active compounds read low 1.03 | S. cerevisiae deletion strains, locus YPL055C, strain LGE1, active compounds read low 1.01 | S. cerevisiae deletion strains, locus YPL078C, strain atp4, active compounds read low 1.06 | S. cerevisiae deletion strains, locus YPL106C, strain sse1, active compounds read low 1.03 | S. cerevisiae deletion strains, locus YPL240C, strain hsp82, active compounds read low 1.01 | S. cerevisiae deletion strains, locus YPL241C, strain CIN2, active compounds read low 0.998 | S. cerevisiae deletion strains, locus YPL256C, strain CLN2, active compounds read low 1.01 | S. cerevisiae deletion strains, locus YPR119W, strain clb2, active compounds read low 0.993 | S. cerevisiae deletion strains, locus YPR141C, strain kar3, active compounds read low 0.976 | S. cerevisiae deletion strains, locus YPR163C, strain tif3, active compounds read low 0.995 | S. cerevisiae deletion strains, locus YPR167C, strain met16, active compounds read low 0.99 | S. cerevisiae deletion strains, strain wtn01, active compounds read low 0.987 | S. cerevisiae strains, strain wild type, active compounds read low 1.01

— PubChem BioAssay AID1159580 (chemical genetic matrix, 2015)
